Measurements as given in the supplement of paper PMC10981050.
Where “and” joins values, the source holds several entries; their conditions need not be identical. Identical values can stand only once. Counter-ions that a name gives are not always drawn.

Columns and labels:
Test in all cases: cell viability relative to vehicle control; higher = less cytotoxic
Details in all cases: 10 µM
K562 = tested on: K562
How it was run: (§1)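 Mutant clones made by CRISPR editing and their isogenic wild-type counterparts, from four leukaemia lines, were exposed to a single 10 µM dose of each library compound for 48 h. The supernatant was then removed and CellTiter-Glo luminescence was read. Viability was reported as percent of the on-plate vehicle control.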

MARIMO = tested on: MARIMO
How it was run: as §1

MOLM14 = tested on: MOLM14
How it was run: as §1

OCI-AML2 = tested on: OCI-AML2
How it was run: as §1

Structure (SMILES) | cell viability (K562; SRSF2 genotype: SRSF2 P95H/wt) | cell viability (K562; SRSF2 genotype: SRSF2 wt/wt) [%] | cell viability (MARIMO; SRSF2 genotype: SRSF2 P95H/wt) [%] | cell viability (MARIMO; SRSF2 genotype: SRSF2 wt/wt) [%] | cell viability (MOLM14; SRSF2 genotype: SRSF2 P95H/wt) [%] | cell viability (MOLM14; SRSF2 genotype: SRSF2 wt/wt) [%] | cell viability (OCI-AML2; SRSF2 genotype: P95H/wt) [%] | cell viability (OCI-AML2; SRSF2 genotype: wt/wt) [%]
CN(C)CCOc1ccc(-c2nc(-c3ccncc3)c(-c3ccc4c(c3)CC/C4=N\O)[nH]2)cc1 | 1.3% and 2.07% | 0.83 | 11.5 | 4.32 | 30.2 | 49.3 | 6.47 | 15.8
N#Cc1cc(-c2n[nH]c(-c3ccncc3)n2)ccn1 [Topiroxostat] | 90.1% and 106% | 94 | 104 | 111 | 104 | 103 | 98.8 | 100
Cc1nnc(SCC2=C(C(=O)O)N3C(=O)[C@@H](NC(=O)Cn4cc(Cl)c(=O)c(Cl)c4)[C@H]3SC2)s1 [Cefazedone] | 102% and 107% | 108 | 106 | 111 | 106 | 106 | 121 | 102
Fc1ccc([C@@H]2CCNC[C@H]2COc2ccc3c(c2)OCO3)cc1 [Paroxetine mesylate] | 34.1% and 53.1% | 49.5 | 39 | 35.6 | 33.4 | 38.1 | 28.7 | 39.2
N#CCNC(=O)c1ccc(-c2ccnc(Nc3ccc(N4CCOCC4)cc3)n2)cc1 [Momelotinib (CYT387)] | 81.2% and 85.3% | 86.1 | 26.7 | 42.8 | 15 | 5.08 | 11 | 15.7
CCCc1cc2c(N3CCN(C4=NCC(C)(C)S4)CC3)ncnc2s1 [MI-2 (Menin-MLL inhibitor)] | 73.4% and 74.9% | 71.4 | 62.1 | 57.1 | 76.2 | 84.1 | 45.1 | 53.3
CCN(CC)C(=O)C1(c2ccccc2)CC1CN (centres undefined) [Milnacipran HCl] | 96.3% and 102% | 96.8 | 99.6 | 106 | 102 | 105 | 106 | 108
C=C1CC[C@H]2O[C@]2(C)CC[C@@H]2[C@@H]1CC2(C)C [Caryophyllene oxide] | 100% and 97% | 105 | 102 | 105 | 103 | 107 | 112 | 98
O=C1O[C@H]([C@@H](O)CO)C(O)=C1O [Vitamin C (Ascorbic acid)] | 89.8% and 88.3% | 85.8 | 100 | 92.8 | 90.8 | 95.1 | 91 | 93
O=CC[C@@H](O)[C@H](O)[C@H](O)CO [2-Deoxy-D-glucose] | 104% and 94.5% | 99.2 | 101 | 107 | 102 | 101 | 91.3 | 108
CC1=C(/C=C/C(C)=C/C=C/C(C)=C/C(=O)O)C(C)(C)CCC1 [All-trans Retinoic Acid (Tretinoin)] | 88.7% and 90.3% | 93 | 68.7 | 73.6 | 54.2 | 75.3 | 11.3 | 37.4
Cc1cc(C)cc(Oc2ccc(CNC(=O)[C@H](C)N)cc2C)c1 | 85.9% and 95.5% | 93.9 | 86.5 | 87.8 | 78.1 | 94.3 | 75.5 | 83.3
CC[C@@]1(O)C(=O)OCc2c1cc1n(c2=O)Cc2cc3cc(O)ccc3nc2-1 [Hydroxy Camptothecine] | 10.4% and 26.6% | 9.83 | 4.88 | 4.13 | 0.53 | 0.32 | 0.49 | 2.23
O=c1c(O)c(-c2ccc(O)c(O)c2)oc2cc(O)cc(O)c12 [Quercetin dihydrate (Sophoretin)] | 107% and 99.5% | 92.6 | 98.4 | 98 | 100 | 99.6 | 97.4 | 96.5
O=C(O)c1cc(I)ccc1NC(=O)[C@H](Cc1ccccc1)NCc1ccccc1 | 102% and 98.6% | 101 | 99.9 | 103 | 99 | 101 | 110 | 119
CC(C)(C#N)c1cc(Cn2cncn2)cc(C(C)(C)C#N)c1 [Anastrozole] | 102% and 109% | 107 | 97.4 | 105 | 103 | 99.1 | 93.5 | 95.3
CCC(=O)N1CCN(c2ccc(-n3c(=O)ccc4cnc5ccc(-c6cnc7ccccc7c6)cc5c43)cc2C(F)(F)F)CC1 [Torin 1] | 46.8% and 45.3% | 46.4 | 64.6 | 61.4 | 39.8 | 36.2 | 41.5 | 39.9

Structure (SMILES) | cell viability (K562; SRSF2 genotype: SRSF2 P95H/wt) | cell viability (K562; SRSF2 genotype: SRSF2 wt/wt) [%] | cell viability (MARIMO; SRSF2 genotype: SRSF2 P95H/wt) [%] | cell viability (MARIMO; SRSF2 genotype: SRSF2 wt/wt) [%] | cell viability (MOLM14; SRSF2 genotype: SRSF2 P95H/wt) [%] | cell viability (MOLM14; SRSF2 genotype: SRSF2 wt/wt) [%] | cell viability (OCI-AML2; SRSF2 genotype: P95H/wt) [%] | cell viability (OCI-AML2; SRSF2 genotype: wt/wt) [%]
COc1c/c(=C2\C=c3ccccc3=N2)[nH]/c1=C\c1[nH]c(C)cc1C [Obatoclax mesylate (GX15-070)] | 2.96% and 5.97% | 9.27 | 23.4 | 23.6 | 6.74 | 7.58 | 2.7 | 13.3
Cc1c(NC(=O)OC[C@@H]2COCCN2)cn2ncnc(Nc3ccc4c(cnn4Cc4cccc(F)c4)c3)c12 | 75.3% and 73.2% | 71.7 | 76.4 | 79.8 | 63.8 | 69.6 | 68.7 | 64.8
O=C1C2=C(CCN(Cc3ccccc3)C2)N2CCN=C2N1Cc1ccc(C(F)(F)F)cc1 | 39% and 40.3% | 34 | 43 | 36.9 | 31.1 | 34.1 | 22.3 | 22.3
FC(F)(F)c1ccc(/C=C/c2nc(COc3ccc(CCCCn4ccnn4)cc3)co2)cc1 [Mubritinib (TAK 165)] | 68.1% and 58.5% | 56.7 | 67.2 | 61.8 | 70.1 | 55.5 | 49.2 | 47
N[C@@H]1CCCN(c2c(/C=C3\SC(=O)NC3=O)cccc2-c2ccccc2)C1 | 82.5% and 88.2% | 81.1 | 83.9 | 93 | 90.8 | 105 | 78.6 | 75.1
CCCCCCCCCCCCCCCCCCCCCC(=O)O [Behenic Acid] | 101% and 91.8% | 103 | 97.7 | 112 | 104 | 108 | 91.8 | 102
Cc1cc(C)c(CNC(=O)c2cc(-c3ccc(CN4CCOCC4)cc3)cc3c2cnn3C2CCCC2)c(=O)[nH]1 | 105% and 117% | 120 | 113 | 111 | 104 | 107 | 111 | 106
O=c1cc(-c2ccc(O)cc2)oc2cccc(O)c12 [4',5-Dihydroxyflavone] | 89.4% and 86% | 89.7 | 84.4 | 84.6 | 64.3 | 72.5 | 66.4 | 69.4
COc1cc(F)c(F)c(Nc2ccc(I)cc2F)c1NS(=O)(=O)C1(C[C@H](O)CO)CC1 [Refametinib (RDEA119, Bay 86-9766)] | 53.8% and 59.1% | 62.1 | 31.8 | 33 | 30.7 | 22.7 | 35.4 | 35.1
Cc1ccc(-n2[nH]c(C)c(N=Nc3cccc(-c4cccc(C(=O)O)c4)c3O)c2=O)cc1C [Eltrombopag olamine] | 76% and 80.3% | 69.3 | 54.9 | 69 | 75.4 | 68.5 | 66.3 | 60.3
Nc1ccc(/C=C/C(=O)NCc2cc3cc(-c4ccc(C(=O)N5CCC(F)(F)CC5)cc4)cc(-c4ccc(F)cc4)c3o2)cn1 | 19.8% and 14.3% | 19.1 | 10 | 13.1 | 4.36 | 1.09 | 4.54 | 4.59
C=CC(=O)N1C[C@H](Nc2ncnc3[nH]ccc23)CC[C@@H]1C | 96.3% and 105% | 102 | 94.5 | 97.7 | 81.1 | 93.8 | 86.8 | 91.6
Cn1nnc2c(C(N)=O)ncn2c1=O [Temozolomide] | 99.9% and 108% | 101 | 94.5 | 94.2 | 86 | 99.2 | 94.9 | 96.6
Cc1cnc(NC(=O)C2=C(O)c3ccccc3S(=O)(=O)N2C)s1 [Meloxicam (Mobic)] | 98.6% and 90.8% | 90 | 86.4 | 103 | 90.8 | 92.7 | 86.6 | 99.4
COCC(=O)Nc1cc(Sc2ccccc2)ccc1N=C(NC(=O)OC)NC(=O)OC [Febantel] | 98.1% and 91.8% | 97.1 | 98.9 | 107 | 97.9 | 110 | 98.3 | 102
Cc1ccc(Nc2c(F)cccc2Cl)c(CC(=O)O)c1 [Lumiracoxib (COX-189)] | 96% and 98.3% | 96.3 | 98.9 | 96 | 100 | 93.4 | 109 | 101
